Entries with a potency or affinity are not part of this list. Active and inactive are the calls of the source.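 How the source made its calls: active means cell killing, meaning signal decrease, with fitted half-maximal dose at or below ten times the top valid tested dose; inconclusive means poor fit, or flat curve with 30 to 70% signal loss; inactive means the rest.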

The assay in a line: HeLa cell cytotoxicity, dose response, cytotoxicity control for MITF activator project, CellTiter-Glo luminescence, cherry-pick samples (AID 540259). To be noted: HeLa viability, CellTiter-Glo ATP luminescence, 24 h; series mostly up to 35 µM.
For the molecule `COc1ccc(C2Nc3ccccc3C(=O)N2c2ccc(C)cc2)cc1Cn1nnc2ccccc21` (configuration not stated), the molecule was classed as inactive.

On to `COc1ccc2cc(-c3csc(-c4cccnc4)n3)ccc2c1`, for which the call was inactive.

For `Cn1ccs/c1=N\C(=O)Nc1ccccc1`, the result was inactive.

In the case of `Cc1ccccc1Nc1nc(N)nc(COC(=O)c2ccccc2)n1`, the call was inactive.

As to `O=C(NCc1ccc2c(c1)OCO2)Nc1cccc(Cl)c1`, the result was inactive.

Regarding `COc1ccc(/C(C)=N/Nc2nncc3ccccc23)cc1`, the call was inactive.

As for `ClCCn1cnc2c(SCc3ccccc3)ncnc21`, the call was inactive.

Consider `FC(F)(F)c1cnc(-c2cnc(-c3cccnc3)nc2)c(Cl)c1`, for which the outcome was inactive.

Take `Cc1ccc(Nc2ncc3c(n2)CC(C)(C)CC3=O)cc1`: the result was inactive.

Turning to `Cc1ccc(-c2cn(-c3ccccc3)c(=S)[nH]2)cc1C`, the molecule was classed as inactive.

Regarding `Oc1cccc(-c2nc3ccc4ccccc4c3c3c2CCC3)c1`, the call was inactive.

In the case of `O=C1c2ccccc2C(=O)N1CCc1c[nH]c2ccccc12`, the outcome was inactive.

On to `O=c1[nH]c(Cc2cccs2)nc2scc(-c3ccc(Cl)cc3)c12`, for which the molecule was classed as inactive.

Take `C=CCc1c(C)nc(-c2ccccc2)nc1N/N=C/c1ccncc1`: the result was inactive.

For the molecule `O=C(Nc1cnc2ccccc2c1)N1CCCCC1`, the molecule was called inactive.

Take `O=C(Cc1ccccn1)c1ccc(Cl)cc1`: the molecule was called inactive.

In the case of `CCc1nnc(NS(=O)(=O)c2ccc(NC(=O)c3cccc(Cl)c3)cc2)s1`, the molecule was classed as inactive.

`COc1c(C)cccc1C(=O)Nc1ccc(N2CCN(S(C)(=O)=O)CC2)cc1`: the outcome was inactive.

Consider `O=S(=O)(c1cccs1)N1CCCc2cccc(O)c21`, for which the result was inactive.

In the case of `Clc1ccc(-n2nnc(-c3cccnc3Cl)n2)cn1`, the result was inactive.

As to `Cc1cc(Cl)ccc1OCc1cn2cccnc2n1`, the result was inactive.

With `O=C(Oc1ccc2ccccc2c1Cl)N1CCCCCC1`, the outcome was inactive.

As to `Oc1[nH]c2ccccc2c1C=Nc1ccccc1`, the molecule was classed as inactive.

With `N/C(=N\OC(=O)C1CCCCC1)c1cccc(Br)c1`, the molecule was called inactive.

`N#Cc1c(-c2ccc(Cl)cc2)ccn2nc(C3CCCCC3)nc12`: the call was inactive.

With `CCC(C)c1ccc(NC(=O)Nc2cccnc2)cc1` (configuration not stated), the call was inactive.

In the case of `CC(C)C(=O)Nc1cccc(C(=O)Nc2nnc(C(C)C)s2)c1`, the call was inactive.

On to `Cc1ccccc1-c1nc2cc(Cl)ccc2o1`, for which the result was inactive.

As to `COc1ccc(/C=C2\OC(=O)c3c(OC)cccc32)cc1OC`, the molecule was classed as inactive.

Take `COc1ccc(C(=O)NCCn2ccc3ccccc32)cc1`: the result was inactive.

Consider `O=c1[nH]c(COc2ccccc2)nc2ccccc12`, for which the call was inactive.

In the case of `O=C(O)c1ccc(-c2nc(-c3ccc(Cl)cc3)cs2)cc1`, the outcome was inactive.

In the case of `Cc1noc(N)c1C(=O)Nc1ccc(C(C)(C)C)cc1`, the molecule was called inactive.

Consider `O=C(Cc1ccccc1F)Nc1ccc(SC(F)F)cc1`, for which the outcome was inactive.

On to `COc1ccc(-c2c(C)nc3c(-c4ccsc4)cnn3c2N)cc1`, for which the result was inactive.

Regarding `COc1cccc(/C=N/Nc2c(Cl)cncc2Cl)c1O`, the molecule was classed as inactive.

For the molecule `N#Cc1ccsc1NC(=O)CCc1ccccc1`, the call was inactive.

The values are drawn from PubChem BioAssay AID540259 (Broad Institute, 2011).
